The record followed here is PubChem BioAssay (EPA / NIEHS).

Assay [1] can be described thus: ATG_XTT_Cytotoxicity: Cytotoxicity Assessment in the Attagene TRANS-FACTORIAL HepG2 Assay (AID 2283584).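 On AC50: cells exposed to compound for 24 h before reading; active means loss of viability signal versus DMSO baseline.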 Put shortly: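 Viability endpoint from XTT after 24 h chemical exposure of reporter-transfected human HepG2 liver cells; signal loss fitted relative to DMSO negative control.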
The nature of assay [2]: TOX21_p53_BLA_p2_viability: Viability Assessment in the Tox21 HCT-116 p53 Agonism Beta-lactamase Assay, Phase 2 (AID 2283591).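 Further: compound exposure lasted 16 h at 37 °C; actives lower the ATP signal meaning cytotoxicity.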 Put shortly:
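HCT116 p53-bla cells, 4000/well, dosed after 5 h plating (217-fold dilution of DMSO stocks) and incubated 16 h at 37C. Viability taken as cellular ATP by CellTiter-Glo luminescence after 30 min RT; signal loss marks cytotoxicity.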

Assay [3] is described as follows: TOX21_p53_BLA_p3_viability: Viability Assessment in the Tox21 HCT-116 p53 Agonism Beta-lactamase Assay, Phase 3 (AID 2283593).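 Further: cells exposed to compound for 16 h before reading.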 In outline:
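HCT116 cells, 4000/well, dosed 5 h after plating by pin transfer (217-fold dilution from DMSO stock) and incubated 16 h at 37C, 5% CO2. Viability read as ATP luminescence with CellTiter-Glo after 30 min at room temperature.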

The target of assay [4] is Cellular tumor antigen p53 (Homo sapiens) (UniProt P04637). In words: TOX21_p53_BLA_p2_ratio: Tox21 HCT-116 p53 Agonism Beta-lactamase Assay, Ratio, Phase 2 (AID 2283592). In outline:
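Gain-of-signal p53 agonism was scored from the beta-lactamase FRET ratio (460/530 nm, 405 nm excitation) in HCT116 cells treated 16 h at 37C, 5% CO2, with DMSO serving as negative control and baseline.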

For assay [5] the target is unchanged. In words: TOX21_p53_BLA_p3_ratio: Tox21 HCT-116 p53 Agonism Beta-lactamase Assay, Ratio, Phase 3 (AID 2283596). Put shortly:
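HCT116 p53-bla cells (4000/well) given compound in DMSO (217-fold dilution) after 5 h, incubated 16 h at 37C. CCF4-AM substrate 2 h at room temperature; 460/530 nm emission ratio, gain fitted against DMSO.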

The nature of assay [6]: TOX21_p53_BLA_p4_viability: Viability Assessment in the Tox21 HCT-116 p53 Agonism Beta-lactamase Assay, Phase 4 (AID 2283597).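 Further: hits lower the luminescence signal meaning cytotoxicity.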 Put shortly:
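Following a 16 h exposure at 37C, the treated HCT116 wells were first read for the FRET ratio. They were then lysed with CellTiter-Glo, and ATP luminescence was recorded after 30 min at room temperature.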

Assay [7] deals with Cellular tumor antigen p53 (Homo sapiens) (UniProt P04637). Briefly: TOX21_p53_BLA_p5_ratio: Tox21 HCT-116 p53 Agonism Beta-lactamase Assay, Ratio, Phase 5 (AID 2283599). In outline:
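HCT-116 p53-bla cells (4000/well) plated 5 h, dosed with compound (217-fold DMSO dilution) for 16 h at 37 C; CCF4-AM substrate 2 h at room temperature. Activity is the 460/530 nm emission ratio (405 nm excitation), fitted in gain-of-signal direction versus DMSO.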

The structures appear in SMILES notation. “And” between values parts separate entries of the source, which are not always exact repeats. Identical values can stand only once. Inconclusive results are not listed. Some compounds were tested as several samples or in several runs, with calls that do not always agree. The source made the active and inactive calls. How the source made its calls: active means hit-call score of the fitted dose curve at least 0.9, where 1 is the maximum; inconclusive means response in the unintended direction; inactive means score below 0.9.

One may read the AC50 as the concentration at which the activity in the assay is half-maximal.

Chain of Cellular tumor antigen p53 (Homo sapiens) (P04637 whole entry, looked up): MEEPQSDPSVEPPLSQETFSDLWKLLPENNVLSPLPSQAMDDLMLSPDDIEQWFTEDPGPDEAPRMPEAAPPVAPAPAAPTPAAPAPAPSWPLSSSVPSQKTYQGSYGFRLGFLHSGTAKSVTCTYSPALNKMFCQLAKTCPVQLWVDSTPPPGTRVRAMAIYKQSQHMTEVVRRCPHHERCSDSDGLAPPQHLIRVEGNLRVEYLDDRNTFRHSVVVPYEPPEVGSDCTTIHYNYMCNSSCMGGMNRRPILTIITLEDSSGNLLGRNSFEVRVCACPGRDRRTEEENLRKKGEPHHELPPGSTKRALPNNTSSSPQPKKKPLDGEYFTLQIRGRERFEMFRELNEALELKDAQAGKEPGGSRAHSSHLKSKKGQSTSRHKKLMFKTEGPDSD

As to `O=S(=O)(O)c1ccccc1`, in assay [1], the result was inactive.

Regarding `O=C(O)CN(CCCN(CC(=O)O)CC(=O)O)CC(=O)O`, the call in assay [1] was inactive.

As for `CC1CNCC(C)O1` (stereo unspecified), in assay [1], the result was inactive.

In the case of `CC1CCC(C(=O)O)CC1` (stereo unspecified), the outcome in assay [1] was inactive.

As to `CCCCCc1ccc(O)cc1`, the result in assay [1] was inactive.

For the compound `O=S(=O)(c1ccc(OCc2ccccc2)cc1)c1ccccc1O`, the call in assay [1] was inactive.

On to `C=Cc1ccc(O)c(OC)c1`, for which, in assay [1], the compound was classed as inactive.

On to `CC[N+](CC)(CC)Cc1ccccc1`, for which, in assay [1], the compound was classed as inactive.

Consider `CCCCCCCC(OC)OC`, for which the result in assay [1] was inactive.

Turning to `Cc1ccccc1OCC(=O)O`, the result in assay [1] was inactive.

For the compound `CCCCN(C)C`, in assay [1], the compound was classed as inactive.

`C/C=C/C(=O)C1=C(C)CCCC1(C)C`: in assay [1], the compound was called inactive.

Turning to `O=C(NCc1ncc(C(F)(F)F)cc1Cl)c1c(Cl)cccc1Cl`, in assay [1], the call was inactive.

For `Oc1c(Cl)cc(Cl)cc1Sc1cc(Cl)cc(Cl)c1O`, the AC50 in assay [1] is 41.5 µM (active); in assay [2] it was 43.1 µM (active) and 23.4 µM (active) and 76.2 µM (active); in assay [3], 73.1 µM (active) and 36.2 µM (active) and 1.49 µM (active). In addition, the compound was called inactive in assay [2] and in assay [3].

Regarding `CCN(CCC#N)c1ccccc1`, the compound was classed as inactive in assay [1].

Turning to `Cc1cccc2c1ccc1ccccc12`, in assay [1], the call was inactive.

Consider `COCC1CCC(CO)CC1` (stereo unspecified), for which, in assay [1], the compound was classed as inactive.

For `CC1CCC(CO)CC1` (stereo unspecified), in assay [1], the compound was classed as inactive.

Regarding `COc1cccc(O)c1`, in assay [1], the result was inactive.

Regarding `CCOC(OCC)C(=O)c1ccccc1`, the compound was classed as inactive in assay [1].

As to `CCCCCCCCC(C)=O`, in assay [1], the outcome was inactive.

On to `C=C(c1ccc(C(=O)O)cc1)c1cc2c(cc1C)C(C)(C)CCC2(C)C`, for which, in assay [1], the AC50 was 25.3 µM (active).

In the case of `CCc1cccc(CC)c1NC(=O)C(=O)O`, the call in assay [1] was inactive.

For `NNC(=O)CCCCC(=O)NN`, in assay [1], the result was inactive.

With `COC1=CC(=O)C[C@@H](C)[C@]12Oc1c(Cl)c(OC)cc(OC)c1C2=O`, in assay [1], the outcome was inactive.

As to `c1cc[nH]c1`, in assay [1], the outcome was inactive.

For the compound `Nc1cc(Cl)c(-c2cc(Cl)c(N)cc2Cl)cc1Cl`, the call in assay [1] was inactive. The half-maximal activity concentration (AC50) was 31.3 µM (active) and 40.9 µM (active) in assay [2]; 69 µM (active) and 81.7 µM (active) in assay [4]; 70.8 µM (active) and 63.8 µM (active) in assay [3]; 86.4 µM (active) and 84.5 µM (active) in assay [5]; 40.7 µM (active) and 29.6 µM (active) in assay [6]; 85.2 µM (active) and 85.6 µM (active) in assay [7].

In the case of `CC(C)(C)c1ccc(O)c(O)c1`, the result in assay [1], in assay [2], in assay [4], in assay [3], in assay [5] and in assay [6] was inactive. For the same compound, the result in assay [7] was inactive.

As for `CCCCCCOC(=O)c1ccc(O)cc1`, the AC50 in assay [1] was 149 µM (active); in assay [4] it was 67.3 µM (active); in assay [5], 86 µM (active); in assay [6] it was 43.2 µM (active) and 64.2 µM (active); in assay [7], 70.6 µM (active) and 76.8 µM (active). Also, the call in assay [2], in assay [4], in assay [3] and in assay [5] was inactive.

On to `O=C(NO)c1ccccc1`, for which the outcome in assay [1], in assay [2], in assay [4], in assay [3], in assay [5] and in assay [6] was inactive. Besides, the outcome in assay [7] was inactive.

As for `CC(C)(C)c1ccc(CCC=O)cc1`, the compound was called inactive in assay [1], in assay [2], in assay [4], in assay [3], in assay [5] and in assay [7].

For the compound `CC(C)(O)C(=O)c1ccccc1`, the outcome in assay [1], in assay [2], in assay [4] and in assay [3] was inactive.

Regarding `CCCCCCCCCCCC[N+](C)(C)CCCCCCCCCCCC`, the AC50 was 62.4 µM (active) in assay [1]; 23.5 µM (active) in assay [2]; 41.4 µM (active) in assay [4]; 50.7 µM (active) in assay [3]; 66.5 µM (active) in assay [5]; 46.1 µM (active) in assay [6]. Moreover, the AC50 in assay [7] is 56.6 µM (active).

Take `O=C(Nc1cccc([N+](=O)[O-])c1)c1cc2ccccc2cc1O`: the compound was called inactive in assay [1], in assay [2] and in assay [3]. Besides, the AC50 was 1.17 µM (active) in assay [4], 1.1 µM (active) in assay [5], 16.6 µM (active) in assay [6] and 4.65 µM (active) in assay [7].

Turning to `Oc1c(Cl)ccc(Cl)c1Cl`, the outcome in assay [1], in assay [2], in assay [4], in assay [3], in assay [5] and in assay [6] was inactive. Further, the result in assay [7] was inactive.

`NNc1nc(-c2ccc([N+](=O)[O-])cc2)cs1`: the compound was classed as inactive in assay [1], in assay [2] and in assay [3]. Moreover, the AC50 in assay [4] is 40.1 µM (active); in assay [5] it was 55.7 µM (active); in assay [6], 46.1 µM (active); in assay [7], 39.6 µM (active).

For the compound `CCCCCCCCCCCCCCCCCC[N+](C)(C)Cc1ccccc1`, the AC50 is 29 µM (active) in assay [1]; 41.1 µM (active) in assay [2]; 74.3 µM (active) in assay [4]; 24.4 µM (active) in assay [3]; 60.6 µM (active) in assay [5]; 38.1 µM (active) in assay [6]. The result in assay [7] was inactive.

As for `CCCCCCCCCC=CCC1CC(=O)OC1=O` (stereo unspecified), the result in assay [1], in assay [2], in assay [4], in assay [3], in assay [5] and in assay [6] was inactive. The result in assay [7] was inactive.

Regarding `CCCCCCCCCCCCCC[n+]1ccccc1`, the AC50 in assay [1] was 28.3 µM (active); in assay [4], 4.85 µM (active); in assay [5], 14.1 µM (active); in assay [6], 13.3 µM (active). Further, the compound was classed as inactive in assay [2], in assay [3] and in assay [7].

As to `CCCCCCCCCCCC(=O)NCCCN(C)C`, the outcome in assay [1] was inactive. Also, the concentration at half-maximal activity (AC50) was 44.2 µM (active) in assay [2]; 87.1 µM (active) in assay [4]; 47.3 µM (active) in assay [3]; 87.2 µM (active) in assay [5]; 29 µM (active) in assay [6]; 86 µM (active) in assay [7].

Regarding `COc1cc([N+](=O)[O-])ccc1N`, the compound was classed as inactive in assay [1], in assay [2], in assay [4] and in assay [3].

As for `O=C1OC2(c3ccccc31)c1cc(I)c(O)c(I)c1Oc1c2cc(I)c(O)c1I`, the compound was called inactive in assay [1], in assay [2], in assay [4], in assay [3], in assay [5] and in assay [6]. Besides, in assay [7], the outcome was inactive. The AC50 in assay [4] is 78.6 µM (active); in assay [5], 87.3 µM (active); in assay [6] it was 58.1 µM (active); in assay [7] it was 83 µM (active).
